We go through eight molecules from PubChem BioAssay (NCI).

Each structure is given as a SMILES string. Compounds without any hit were thinned out: in the full panel of roughly 83,000, 20% have a hit.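 Testing used 96-well plates and a 48-hour single-concentration exposure. Example: -40 means 40% of the starting cells died.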 Values without a mark were called inactive. Calls of active or inactive are those of the source. Rule for the calls: active = growth percent below 10; inactive = the rest.

Some test systems named below: HCT-15 colon; HT29 colon; SNB-75 CNS; SNB-19 CNS; U251 CNS; PC-3 prostate; SK-MEL-5 melanoma; UACC-62 melanoma; LOX IMVI melanoma; SK-MEL-28 melanoma; SK-MEL-2 melanoma; EKVX NSCLC; SN12C renal; UO-31 renal; TK-10 renal; ACHN renal; CAKI-1 renal; A498 renal; CCRF-CEM leukemia; MOLT-4 leukemia.
Experiment in all cases: NCI-60 one-dose screen, 48 h (100 = growth as untreated, 0 = no growth, -100 = all killed)
Holding throughout (conditions): 10 µM unless noted

With `COc1cc(/C=C2\C(=O)Nc3ccccc32)cc(OC)c1O`, the growth in the assay on HCT-15 colon is 61.6%; with HT29 colon, 75.7%; in the assay on SNB-75 CNS, 23.1%; with SNB-19 CNS it was 83.7%; in the assay on U251 CNS, 47%; in the assay with PC-3 prostate, 51.2%. Besides, the growth is 45.7% in the assay on SK-MEL-5 melanoma; 72.1% with UACC-62 melanoma; 36.5% in the assay with LOX IMVI melanoma; 90.3% with SK-MEL-28 melanoma; 50.4% with SK-MEL-2 melanoma; 110% in the assay with EKVX NSCLC. The growth in the assay with SN12C renal was 77%; in the assay on UO-31 renal, 60%; in the assay on TK-10 renal, 88.5%; in the assay with ACHN renal, 77%; in the assay with CAKI-1 renal, 37.7%; in the assay with A498 renal it was 52.5%. The results for the growth in the assay on CCRF-CEM leukemia and with MOLT-4 leukemia were 26.7% and 0.624% (active), respectively.

As to `O=C1NC(=S)S/C1=C\c1cccc([N+](=O)[O-])c1`, the growth in the assay on HCT-15 colon was 93.3%; in the assay on HT29 colon, 109%; in the assay on SNB-75 CNS, 83.8%; in the assay on SNB-19 CNS it was 98%; with U251 CNS, 92.7%; with PC-3 prostate, 88.1%. In addition, the growth was 89.9% with SK-MEL-5 melanoma; 70% in the assay on UACC-62 melanoma; 88.9% in the assay with LOX IMVI melanoma; 112% in the assay with SK-MEL-28 melanoma; 103% in the assay with SK-MEL-2 melanoma; 90.4% in the assay on EKVX NSCLC. The growth is 94.1% with SN12C renal; 65.1% with UO-31 renal; 107% with TK-10 renal; 89.2% in the assay with ACHN renal; 87.5% with CAKI-1 renal; 96.1% in the assay with A498 renal. Moreover, the figures for the growth with CCRF-CEM leukemia and with MOLT-4 leukemia were 78.2% and 85.5%, respectively.

For `COC(=O)c1c2c(c(C)[n+]([O-])c1C)C(=O)C(NCc1ccc(O)cc1)=CC2=O`, the growth was -43.4% (active) in the assay with HCT-15 colon; 3.68% (active) in the assay with HT29 colon; -29.5% (active) in the assay on SNB-75 CNS; -28.5% (active) in the assay with SNB-19 CNS; -0.0674% (active) in the assay with U251 CNS; 7.51% (active) in the assay on PC-3 prostate. The growth with SK-MEL-5 melanoma was -99.7% (active); with UACC-62 melanoma it was -73.8% (active); in the assay with LOX IMVI melanoma, -89.6% (active); with SK-MEL-28 melanoma it was -3.61% (active); with SK-MEL-2 melanoma it was -12.5% (active); in the assay on EKVX NSCLC, -34.5% (active). The growth was -89.9% (active) in the assay on SN12C renal; 6.95% (active) in the assay with UO-31 renal; 74.1% in the assay with TK-10 renal; 8.06% (active) in the assay on ACHN renal; 7.36% (active) in the assay on CAKI-1 renal; 6.08% (active) with CCRF-CEM leukemia. For the same molecule, the growth with MOLT-4 leukemia was -1.35% (active).

Consider `O=[N+]([O-])c1ccc(O)c2ncccc12`, for which the growth is 31.5% with HCT-15 colon; 81% in the assay on HT29 colon; 84.1% in the assay with SNB-75 CNS; 37.9% with SNB-19 CNS; 34.2% in the assay on U251 CNS; 37.9% with PC-3 prostate. The growth with SK-MEL-5 melanoma was 56.4%; in the assay with UACC-62 melanoma it was 29.1%; in the assay on LOX IMVI melanoma it was 46.8%; in the assay on SK-MEL-28 melanoma, 81.7%; in the assay with SK-MEL-2 melanoma it was 79.1%; with EKVX NSCLC, 39.8%. Further, the growth is 35.9% with SN12C renal; 60.3% in the assay on UO-31 renal; 83.2% in the assay with TK-10 renal; 51.8% in the assay with ACHN renal; 57% in the assay with CAKI-1 renal; 96% in the assay with A498 renal. Moreover, the growth is 25.5% in the assay on CCRF-CEM leukemia and 33.4% in the assay on MOLT-4 leukemia.

Take `CCN1CCN(c2nc3ccccc3c3c(=O)c4cc(F)ccc4sc23)CC1`: the growth in the assay with HCT-15 colon was 48.2%; in the assay on HT29 colon, 28%; with SNB-75 CNS, 39.7%; in the assay on SNB-19 CNS, 80.9%; in the assay on U251 CNS, 46.5%; in the assay on PC-3 prostate, 78%. In addition, the growth in the assay on SK-MEL-5 melanoma was 82.8%; in the assay on UACC-62 melanoma, 44.1%; with LOX IMVI melanoma, 60.9%; in the assay on SK-MEL-28 melanoma it was 78.2%; in the assay on SK-MEL-2 melanoma, 98.8%; with EKVX NSCLC, 82.8%. Also, the growth with SN12C renal was 80.7%; with UO-31 renal, 44%; with TK-10 renal it was 85.2%; with ACHN renal, 59.4%; with CAKI-1 renal it was 67.9%; in the assay on A498 renal it was 28.9%. Moreover, the results for the growth with CCRF-CEM leukemia and in the assay on MOLT-4 leukemia were 68.5% and 27.9%, respectively.

In the case of `O=C1/C(=C/c2ccc(Cl)cc2)N=C(c2ccccc2)N1CCc1cccs1`, the growth in the assay with HCT-15 colon was 10.2%; in the assay with HT29 colon, 0.797% (active); in the assay with SNB-75 CNS, 31.1%; with SNB-19 CNS, 64.5%; in the assay on U251 CNS, 44.5%; with PC-3 prostate, 59%. The growth is 84.7% in the assay with SK-MEL-5 melanoma; 55.7% in the assay with UACC-62 melanoma; 30.1% in the assay on LOX IMVI melanoma; 77.4% in the assay on SK-MEL-28 melanoma; 69.5% in the assay on SK-MEL-2 melanoma; 72.1% in the assay with EKVX NSCLC. The growth with SN12C renal was 45.6%; with UO-31 renal it was 48.4%; with TK-10 renal, 54.8%; in the assay on ACHN renal it was 43%; with CAKI-1 renal, 58.1%; in the assay with A498 renal, 72.7%. Further, the growth in the assay on CCRF-CEM leukemia is 85.9%.

Regarding `O=C(NCc1cccnc1)c1ccc([N+](=O)[O-])o1`, the growth is -68.1% (active) in the assay with HCT-15 colon; -68.5% (active) in the assay on HT29 colon; -3.32% (active) with SNB-75 CNS; 16.8% with SNB-19 CNS; 4.88% (active) in the assay on U251 CNS; 24.5% in the assay on PC-3 prostate. Besides, the growth in the assay on SK-MEL-5 melanoma is 4.47% (active); in the assay on UACC-62 melanoma, -67.9% (active); in the assay on LOX IMVI melanoma, -77.9% (active); in the assay with SK-MEL-28 melanoma, 17%; in the assay on SK-MEL-2 melanoma it was -16.7% (active); in the assay with EKVX NSCLC it was 62.1%. The growth was -53.4% (active) in the assay on SN12C renal; 2.12% (active) in the assay on UO-31 renal; -30.5% (active) in the assay on TK-10 renal; 34.5% with ACHN renal; -3.61% (active) with CAKI-1 renal; 9.84% (active) in the assay on A498 renal. Besides, the values for the growth in the assay on CCRF-CEM leukemia and in the assay on MOLT-4 leukemia were 54.4% and 65.8%, respectively.

Turning to `CCOC(=O)c1cn2c3c(cc(F)cc3c1=O)C(CC)c1ccccc1C2` (stereo not drawn), the growth in the assay on HCT-15 colon is 57.8%; in the assay with HT29 colon, 95.9%; with SNB-75 CNS it was 92.3%; with SNB-19 CNS it was 103%; in the assay with U251 CNS it was 83.8%; in the assay with PC-3 prostate it was 81.6%. For the same molecule, the growth was 63.7% in the assay with SK-MEL-5 melanoma; 105% in the assay with UACC-62 melanoma; 84.9% with LOX IMVI melanoma; 98.9% in the assay on SK-MEL-28 melanoma; 96.8% with SK-MEL-2 melanoma; 99.7% in the assay with EKVX NSCLC. In addition, the growth in the assay with SN12C renal is 96.3%; in the assay on UO-31 renal, -57.3% (active); with TK-10 renal, 111%; in the assay with ACHN renal, 105%; with CAKI-1 renal, 102%; in the assay with A498 renal, 89.5%. For the same molecule, the growth in the assay with CCRF-CEM leukemia is 74.9%; with MOLT-4 leukemia it was 65.6%.
